The panel holds about 83,000 compounds, 20% with a hit somewhere; the sample as a whole holds those more often.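 How to read the values: 0–100, growth inhibition (40 = 60% inhibited); 0, no net growth; -100 to 0, cell death (-40 = 40% of starting cells died; -100 = all dead).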 Calls of active or inactive are those of the source. The calls were made as follows: active = growth percent below 10; inactive = the rest.
test system: OVCAR-4 ovarian; assay: NCI-60 one-dose screen, 48 h (100 = growth as untreated, 0 = no growth, -100 = all killed); details: 10 µM unless noted

| Compound | growth |
| --- | --- |
| Fc1ccc(C2=NN(c3ccccc3)C(c3sc(N(CCCl)CCCl)nc3Cl)C2)cc1 (stereo not drawn) | 78.8% (inactive) |
| CC[C@H](C)[C@H](NC(=O)Nc1ccccc1)C(=O)N(C)[C@H](C[C@@H](OC(C)=O)c1nc(C(=O)N[C@@H](Cc2ccccc2)C[C@H](C)C(=O)OC)cs1)C(C)C | 31.5% (inactive) |
| O=C(N/N=C/c1ccc(N(CCCl)CCCl)cc1)c1cc(=O)[nH]c(=O)[nH]1 | 109% (inactive) |
| O=[As]c1ccc(C(=O)c2ccc(Oc3ccccc3)cc2)cc1 (stereo not drawn) | -91.2% (active) |
| O=[N+]([O-])c1cc([N+](=O)[O-])c(Cl)c(Cl)c1Cl | -31.4% (active) |
| COc1ccc2c(c1)NC1=C(C(=O)OC1)C2c1cc(OC)c(OC)c(OC)c1 (stereo not drawn) | 37% (inactive) |
| C=CCc1ccc(OC(=O)Cc2ccccc2)c(OC)c1 | 102% (inactive) |
| CC(C)(O)/C=C/C(=O)[C@](C)(O)[C@H]1[C@H](O)C[C@@]2(C)[C@@H]3CC=C4[C@@H](C=C(O)C(=O)C4(C)C)[C@]3(C)C(=O)C[C@]12C | -45.9% (active) |
| C[C@]12CCc3sc(-c4ccc(Cl)cc4)nc3C1=CC[C@@H]1[C@@H]2CC[C@]2(C)C(=O)CC[C@@H]12 | 74% (inactive) |
| C=CCC1(CC)C(=O)NC(=S)NC1=O | 110% (inactive) |
| NC(Cc1ccc2c(c1)OCO2)c1ccc2c(c1)OCO2 (stereo not drawn) | 101% (inactive) |
| O=C(CF)N(O)c1ccc(/C=C/c2ccccc2)cc1 | 70.8% (inactive) |
| COc1ccc(/C=C(/C(=O)N2CCCC2)c2cc(OC)c(OC)c(OC)c2)cc1N | 46.4% (inactive) |
| Nc1nc(N)c(-c2ccc(Cl)c(Cl)c2)c(/C=C/c2ccc(S(=O)(=O)F)cc2)n1 | 100% (inactive) |
| Nc1c(Br)cc([N+](=O)[O-])cc1[N+](=O)[O-] | 107% (inactive) |
| Oc1ccc(O)c2c1C1(Cl)C(Cl)=C(Cl)C2(Cl)C1(Cl)Cl | 54.1% (inactive) |
| CN(C)P1(N(C)C)=NP(N(C)C)(N(C)C)=NP(N(C)C)(N(C)C)=N1 | 95% (inactive) |

| Compound | growth |
| --- | --- |
| CCCCNCCc1ccccn1 | 106% (inactive) |
| CNC(=O)Oc1cccc(OC)c1 | 105% (inactive) |
| NC(=O)SCC(=O)Nc1ccc([As](=O)(O)O)cc1 | 99.8% (inactive) |
| C[C@]12CC[C@H]3[C@@H](C[C@@H]4N=C(c5ccc(O)cc5)S[C@@]45C[C@H](O)CC[C@]35C)[C@@H]1CC[C@@H]2O | 81.8% (inactive) |
| CC1(C)N=C(N)N=C(N)N1c1ccc(CCCCc2ccc(S(=O)(=O)F)cc2)cc1 | 86.1% (inactive) |
| Nc1c(Br)cc2c3c(cccc13)-c1ccccc1-2 | 62.1% (inactive) |
| CC(C)C1c2ccc(O)cc2Oc2nc(N)c(C#N)c(N)c21 (stereo not drawn) | 101% (inactive) |
| c1ccc2nc(OCCN3CC3)ccc2c1 | 75.3% (inactive) |
| CC1(C)N=C(N)N=C(N)N1c1ccc(CNC(=O)Nc2ccc(S(=O)(=O)F)c(Cl)c2)c(Cl)c1 | 68.8% (inactive) |
| c1ccc(-c2ccc3ccccc3[o+]2)cc1 | 90.5% (inactive) |
| CSc1ccccc1NP1(=O)OCC(C)([N+](=O)[O-])CO1 (stereo not drawn) | 105% (inactive) |
| CC1COC(=O)C1 (stereo not drawn) | 109% (inactive) |
| C[CH2][Pb]([CH2]C)([CH2]C)[O]C(=O)COc1ccccc1 | 14.8% (inactive) |
| CCCC(C)(C)c1ccc2c(c1)OC(C)(C)[C@@H]1CC=C(C)C[C@@H]21 | 100% (inactive) |
| OC1(c2ccc(Cl)cc2Cl)c2ccccc2C2=NCCN21 (stereo not drawn) | 105% (inactive) |
| O=C(Nc1ccc(S(=O)(=O)F)cc1)Oc1ccccc1 | 97% (inactive) |

— PubChem BioAssay (NCI)
